# Measurements published in publication PMC4336329 (PLoS ONE, 2015).
# The campaign covered roughly 310,000 compounds. About 14,000 (4.5%) showed an effect of 50% or more. Effects have a minus sign here. For the sample, strong results were picked, then their nearest neighbours and some compounds at random.
# Target: human ether-à-go-go-related gene (hERG) potassium channel (human, UniProt Q12809)
# Test: primary screen, population patch clamp on CHO cells stably expressing hERG; higher = less effect of the substance
# 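Also: peak tail current of the secondary pulse compared with the same well before compound.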
# Chain of human ether-à-go-go-related gene (hERG) potassium channel (Q12809 whole entry, looked up): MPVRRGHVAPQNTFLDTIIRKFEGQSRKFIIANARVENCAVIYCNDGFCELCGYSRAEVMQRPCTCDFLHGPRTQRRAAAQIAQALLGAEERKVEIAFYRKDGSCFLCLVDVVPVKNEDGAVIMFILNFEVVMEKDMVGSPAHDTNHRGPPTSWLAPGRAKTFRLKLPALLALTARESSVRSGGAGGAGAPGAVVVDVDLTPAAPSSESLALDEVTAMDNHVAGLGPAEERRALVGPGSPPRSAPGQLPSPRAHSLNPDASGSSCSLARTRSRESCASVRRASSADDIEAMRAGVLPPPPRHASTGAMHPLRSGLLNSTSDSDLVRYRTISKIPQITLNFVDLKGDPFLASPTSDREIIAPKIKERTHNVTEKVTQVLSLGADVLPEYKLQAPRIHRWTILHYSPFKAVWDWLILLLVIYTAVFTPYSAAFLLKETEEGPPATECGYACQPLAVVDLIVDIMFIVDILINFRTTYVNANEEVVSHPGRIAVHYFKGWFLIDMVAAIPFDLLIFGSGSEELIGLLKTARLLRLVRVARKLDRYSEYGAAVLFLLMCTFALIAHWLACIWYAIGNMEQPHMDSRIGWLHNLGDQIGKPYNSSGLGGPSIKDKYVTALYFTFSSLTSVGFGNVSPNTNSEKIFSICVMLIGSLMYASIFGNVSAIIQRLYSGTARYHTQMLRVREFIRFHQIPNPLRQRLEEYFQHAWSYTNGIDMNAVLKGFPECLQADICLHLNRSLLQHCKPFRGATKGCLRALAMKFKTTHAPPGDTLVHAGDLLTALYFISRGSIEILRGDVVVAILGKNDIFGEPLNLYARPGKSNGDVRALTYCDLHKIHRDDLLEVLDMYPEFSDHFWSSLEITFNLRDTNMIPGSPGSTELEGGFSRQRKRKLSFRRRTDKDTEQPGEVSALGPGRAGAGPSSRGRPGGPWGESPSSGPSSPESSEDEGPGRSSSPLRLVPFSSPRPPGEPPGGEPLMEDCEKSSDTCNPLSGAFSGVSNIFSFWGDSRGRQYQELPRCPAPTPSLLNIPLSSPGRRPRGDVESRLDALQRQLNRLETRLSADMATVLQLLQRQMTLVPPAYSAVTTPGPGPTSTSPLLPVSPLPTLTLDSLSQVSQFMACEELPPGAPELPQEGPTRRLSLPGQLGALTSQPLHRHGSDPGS
row,Compound,"hERG current change (%, negative = inhibition) at 10uM [%]"
1,Cc1ccc(/C=C/C(=O)OCC(=O)NC(=O)NCc2ccco2)cc1,18.7
2,O=C(O)c1ccc(NC(CSCc2ccc(F)cc2)C(=O)O)c([N+](=O)[O-])c1 (stereo not shown),2.41
3,O=C(NCCN1CCOCC1)c1cc(-c2ccccc2Cl)nc2ccccc12,-15
4,Cc1cc(C(=O)CC#N)c(C)n1-c1ccc(OC(F)F)cc1,-21.5
5,CC1CCN(CCNC(=S)Nc2ccc(Cl)cc2)CC1,-65.7
6,O=C(Cn1cnc([N+](=O)[O-])c1)NCc1ccc(F)cc1,7.86
7,NC(=O)C1CCCN(C(=O)c2ccc(Cl)cc2)C1 (stereo not shown),6.59
8,COc1ccc(CCN2C(=O)CC(Cc3ccccc3)C2=O)cc1OC (stereo not shown),-17.2
9,COc1ccc2c(c1)c(C(=O)CN1CCC3(CC1)OCCO3)c(C)n2Cc1ccccc1,-53
10,COc1ccc(NCc2nnc(SCC(=O)Nc3nc(-c4ccccc4)cs3)n2-c2ccccc2)cc1,13
11,CCn1nc(C)c(CNC(=O)CC2C(=O)NCCN2CC(C)(C)C)c1C (stereo not shown),9.14
12,CCCNS(=O)(=O)c1ccc(CCC(=O)N2CCN(CC)CC2)cc1,-1.72
13,Fc1ccccc1NC(=S)N(CCN1CCCCC1)Cc1ccco1,-51.2
14,COc1ccc(Nc2cc(C)nc(N3CCOCC3)n2)cc1,-12.2
15,COc1ccc(N2CCN(CC(=O)NCc3ccccc3)CC2)cc1,0.922
16,O=C1CCc2cc(S(=O)(=O)NCCCC(=O)N3CCN(Cc4ccc5c(c4)OCO5)CC3)ccc2N1,-0.149
17,COc1ccc(CCNC(=O)/C(C#N)=C/c2ccc(OCC(=O)NCC3CCCO3)cc2)cc1OC (stereo not shown),11.7
18,NC(=O)C1(N2CCCCC2)CCN(CC(=O)Nc2ccc(Oc3ccccc3)cc2)CC1,-67.8
19,Cc1ccc(C(=O)N2CCN(c3ccccc3)CC2)cc1C,4.41
20,O=C(NCCCN1CCCC1=O)c1cccc(S(=O)(=O)Nc2ccc(F)cc2)c1,-24.5
21,O=C(/C=C/c1cccs1)Nc1sc2c(c1C(=O)O)CCCC2,28.5
22,CCn1c(SCC(=O)N2CCCc3ccccc32)nc2ccccc2c1=O,-18.7

row,Compound,"hERG current change (%, negative = inhibition) at 10uM [%]"
1,Cc1onc(-c2c(Cl)cccc2Cl)c1C(=O)Nc1nc(C(C)(C)C)cs1,-26.4
2,Cc1ccc(C(C(=O)NC2CCCCC2)N(C(=O)c2csnn2)C2CC2)cc1 (stereo not shown),-9.75
3,O=C(Nc1ccc(Oc2ccccc2)cc1)C1CCN(c2ncccn2)CC1,0.064
4,CN1CCN(CCCNC(=O)Nc2ccc([N+](=O)[O-])cc2)CC1,-7.46
5,CC(=O)c1ccc2c(c1)OCCOCCOc1ccc(C(C)=O)cc1OCCOCCO2,-76.6
6,C=CCn1c(=O)c2ccccc2n2c(SCc3c(C(=O)OCC)oc4ccccc34)nnc12,-56.1
7,Fc1cccc(CN2CCC(Cc3ccccc3)CC2)c1,5.12
8,O=C(Nc1ccc2nsnc2c1)N1CCCCC1,22.2
9,O=C(NC(=S)Nc1ncccn1)c1ccccc1Cl,11.8
10,CCCCn1c(=N)n(CC(O)COc2ccccc2)c2ccccc21 (stereo not shown),-73.1
11,CN1CCN(CC(=O)Nc2cc(N(C)C)nc3ccccc23)CC1.Cl,8.25
12,Cc1ccc(/C=N/n2c(COc3ccccc3)n[nH]c2=S)s1,14.6
13,C=CCn1c(O)c(C(CC)=Nc2cccc(C(=O)O)c2)c(=O)[nH]c1=O,11.6
14,CCn1c2nc(SCCN3CCOCC3)nnc2c2cc(C)cc(C)c21,-95.3
15,O=C(CSc1nc2ccccc2[nH]1)N1CCCCC1,-2
16,CC(Sc1ccc([N+](=O)[O-])cn1)C(=O)Nc1nccs1 (stereo not shown),-5.58
17,Cc1ccc2c(c1)C1CN(C)CCC1N2CC(=O)N(C)c1ccccc1 (stereo not shown),6.34
18,COc1ccc(CNc2oc(C)nc2C#N)cc1,-1.09
19,CCc1cc2c(=O)[nH]c(Cc3ccc(OC)cc3)nc2s1,2.16
20,Cc1cc(C)n(-c2ccc(C(F)(F)F)cc2[N+](=O)[O-])n1,1.78
21,O=C(Nc1ccccn1)C1CCCN(c2ncnc3c2nc2n3CCCCC2)C1 (stereo not shown),-34.8
